Assay outcomes as filed in PubChem BioAssay.
NPC1 prom act – activates the NPC1 promoter. Potency, µM (highest dose often 9.22 µM), for the others: top-dose activation, usual class: activators. hit rate 2.4% among 320,000. Huh7 NPC1 promoter luciferase reporter, 24 h; note: % of control where 0% means no effect; nearly all actives have a fitted effect of over 60% in size
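In 1536-well qHTS, Huh7 cells harboring an NPC1 promoter–luciferase construct received compound for 24 h; activation was quantified by luminescence following luciferase reagent addition.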
ELG1 genotoxic – induces genotoxicity in HEK293T cells with luciferase-tagged ELG1 | HEK293T ELG1-luciferase reporter, luminescence, 16 h | Potency, µM (titrated, usually from 46 µM), for the others: at the highest dose activity change, positive = activation, most hits filed as activators | AID 504466 | hit rate 1.3% among 330,000; note: % of control where 0% means no effect; nearly all actives have a fitted effect of over 60% in size
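After overnight (16 hr) compound treatment at 37 °C, ELG1-luciferase HEK293T cells were lysed with ONE-Glo; luminescence quantified 30 min later at room temperature.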
uPA surface inh – inhibitors of cell surface uPA generation; AID 540303; cell surface uPA generation assay, qHTS; Potency, µM (top dose mostly 38.3 µM), inactives show at the top dose activity change, negative = inhibition, hits mostly inhibitors; hit rate 0.31% among 330,000; active = well fitted inhibition curve with a large enough effect; inconclusive = small, poorly fitted or top-dose-only effect; inactive = no such curve, though single readings can be large or run the other way; tested in mouse RAW 264.7 cells; note: % is set by controls: 0 for no effect and ±100 for the full control effect; nearly all actives have a fitted effect of over 55% in size
FLuc modulator – firefly luciferase modulation, counter-screen for miR-21 project; P08659; purified FLuc, Km substrates, luminescence inhibition; Potency, µM (series often up to 57.5 µM), inactives show top-dose activity change, negative = inhibition, most hits filed as inhibitors; hit rate 6.9% among 360,000; AID 588342;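 note: plate controls were vehicle for no effect and reference inhibitor for full effect; nearly all actives have a fitted effect of over 55% in size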
Target sequence (P08659 whole entry, looked up): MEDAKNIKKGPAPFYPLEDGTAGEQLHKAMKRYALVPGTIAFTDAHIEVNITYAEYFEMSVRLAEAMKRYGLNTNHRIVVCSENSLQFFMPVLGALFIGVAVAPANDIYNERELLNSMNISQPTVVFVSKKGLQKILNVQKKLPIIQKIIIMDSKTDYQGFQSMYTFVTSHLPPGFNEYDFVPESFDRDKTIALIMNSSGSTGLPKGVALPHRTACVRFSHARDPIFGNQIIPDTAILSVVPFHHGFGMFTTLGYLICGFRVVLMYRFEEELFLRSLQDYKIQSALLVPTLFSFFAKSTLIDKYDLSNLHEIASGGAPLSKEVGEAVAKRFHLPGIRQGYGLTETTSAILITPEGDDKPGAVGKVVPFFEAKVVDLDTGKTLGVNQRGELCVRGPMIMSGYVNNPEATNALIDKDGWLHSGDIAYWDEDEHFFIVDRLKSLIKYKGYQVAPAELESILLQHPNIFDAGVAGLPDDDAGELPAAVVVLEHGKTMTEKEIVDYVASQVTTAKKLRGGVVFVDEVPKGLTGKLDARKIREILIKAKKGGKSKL
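Purified P. pyralis luciferase (10nM final) with 10uM D-luciferin and 10uM ATP (Km levels) in 50mM Tris acetate pH 7.5, 10mM Mg acetate, 0.01% Tween-20, 0.05% BSA; qHTS 6-point titration, ~60 µM downward; luminescence read.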
SMN2 splice enh – enhancers of SMN2 splice variant expression; HEK293 SMN2-luciferase splicing reporter, luminescence, 30-36 h; AID 1458; hit rate 2.8% among 210,000; Potency, µM (doses to about 46.1 µM), for inactives: at the highest dose activity change, positive = activation, hits mostly activators; note: % of control where 0% means no effect; nearly all actives have a fitted effect of over 55% in size
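HEK293 cells carry an SMN2 minigene-luciferase reporter in which exon 7 inclusion puts luciferase in frame. Cells were seeded at 2000 cells/well, attached for 10-12 hours, then exposed to compounds for 30-36 hours at 37C before ONE-Glo luminescence.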
Rab9 prom act – Rab9 promoter activation. Huh7 Rab9 promoter-luciferase reporter, luminescence, 24 h. Potency, µM (series often up to 9.22 µM), without a hit: top-dose activation, negative = inhibition, usual class: activators. hit rate 2.8% among 320,000; note: % of control where 0% means no effect; nearly all actives have a fitted effect of over 60% in size
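Huh7 reporter line, Rab9 promoter upstream of luciferase. Compound exposure 24 h at 37 °C in reduced-serum medium with 10% FBS. Read-out: luminescence.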
Numbers without * were called inactive; ? = inconclusive; nt = no result given; [ ] = remark or other dose. In the library only some 7.3% were active in any assay of this set; here they are far more common. Unless noted, calls come from the whole dose curve; as a rule, active = well fitted curve in the direction sought with a large enough effect; inconclusive = small, poorly fitted or top-dose-only effect, or another doubt; inactive = no such curve, though single readings can be large; an effect the other way counts as inactive or inconclusive. Potency is the fitted concentration of half-maximal effect.

SMILES	NPC1 prom act	ELG1 genotoxic	uPA surface inh	FLuc modulator	SMN2 splice enh	Rab9 prom act
Cc1noc(C)c1COc1ccc(C(=O)NCCc2ccc(F)cc2)cc1	8%	1%	?	4%	nt	-3%
COCCNC(=O)/C(C#N)=C/c1ccc(N2CCOCC2)o1	1%	-1%	5%	-10%	8%	-2%
N#C/C(=C\c1cccs1)c1nc2ccccc2[nH]1	?	?	-4%	6.7µM*	7.9µM*	?
CCOc1ccccc1OCCCOc1ccc([N+](=O)[O-])cc1Cl	-4%	0%	7%	9.5µM*	-23%	0%
COc1cccc(C(=O)Nc2ccc(N3CCN(S(C)(=O)=O)CC3)cc2)c1	29%	15%	-4%	-18%	16%	25%
COc1ccc(CCNC(=O)CSCc2nc(-c3cccc(C)c3)oc2C)cc1OC	nt	nt	nt	-16%	-27%	nt
Cc1ccc(-c2nc3ccccc3s2)cc1NC(=O)c1cc(-n2cnnc2)ccc1Cl	-29%	?	-22%	1.5µM*	4%	5%
N#C/C(=N\Nc1ccc(S(=O)(=O)N2CCCCC2)cc1)C(N)=S	0%	-12%	-9%	-15%	-45%	0%
N#C/C(=C\c1ccc(-c2ccc(C(=O)O)cc2)o1)C(=O)NCC1CCCO1 (stereo not given)	?	6%	0%	?	?	24%
CC(=O)Nc1ccc2oc(-c3cc(F)c(F)cc3Cl)nc2c1	0.32µM*	1.8µM*	-5%	1.9µM*	8.9µM*	0.4µM*
N/C(=N\c1nc2ccccc2o1)NC(=O)c1ccccc1	4µM*	8.2µM*	0%	?	13%	?
COc1ccc(-c2cc(C(=O)N/N=C(\C)c3cccnc3)c3ccccc3n2)cc1	?	?	8.9µM*	0.67µM*	nt	?
COC(=O)c1sc2cccc(F)c2c1S(=O)(=O)NCc1ccc(Cl)cc1	nt	nt	nt	2%	nt	nt
c1ccsc1	nt	nt	nt	nt	-10%	nt
O=C(N/N=C/c1ccc(OC(=O)c2cccs2)cc1)c1ccccn1	2.5µM*	7.3µM*	0%	1.5µM*	nt	3.2µM*
COc1ccc(S(N)(=O)=O)cc1C(=O)OCCCOC(=O)c1cc(S(N)(=O)=O)ccc1OC	-15%	7.3µM*	-3%	-2%	nt	-16%
CCOc1ccc(NS(=O)(=O)c2csc(C(N)=O)c2)cc1	2%	-6%	-2%	0%	nt	-2%
C/C(=N\Nc1nc(C)cc(C)n1)c1ccc(N2CCOCC2)cc1	-10%	-7%	-9%	-14%	-11%	-13%
Nc1ccc2nn(-c3cc([N+](=O)[O-])ccc3O)nc2c1	11%	-4%	1%	0%	nt	17%
Cn1cc([N+](=O)[O-])c(C(=O)N2CCCCCC2)n1	2%	8%	6%	1%	nt	1%
COc1ccc(C(CNC(=O)c2oc3ccccc3c2C)N2CCCCC2)cc1 (stereo not given)	nt	nt	nt	6%	-12%	nt
O=C(Cn1c(-c2cccs2)cc2ccccc21)NCc1ccccc1Br	nt	nt	nt	-5%	nt	nt
CN=c1scc(C)n1/N=C/c1ccc(O)cc1O	0.45µM*	?	-12%	0.43µM*	4.5µM*	0.71µM*
CC(C)(C)c1ccc(/C=C/C(=O)Nc2ccncc2)cc1	0%	16%	-12%	4.8µM*	-13%	1%
Cc1ccc(/C=C/C(=O)c2ccc(O)cc2)cc1	19%	17%	-9%	2.1µM*	nt	?
SMILES	NPC1 prom act	ELG1 genotoxic	uPA surface inh	FLuc modulator	SMN2 splice enh	Rab9 prom act
O=C(O)c1ccc(N=Nc2c(O)[nH]c3cc(Cl)ccc23)cc1	0.32µM*	9.2µM*	7%	0.85µM*	nt	0.1µM*
CCNC(=O)c1cc2ccccc2o1	1%	5%	3%	?	-13%	-1%
CCOc1ccc(C(=S)N2CCCC2)cc1OC	-3%	-1%	-4%	4%	-15%	-5%
O=[N+]([O-])c1ccc(/C=C/c2nc3ccc([N+](=O)[O-])cc3[nH]2)cc1	13%	-5%	4%	?	nt	6%
CCN(CC)C(=O)CSc1nc2ccccc2c(=O)n1Cc1ccco1	nt	nt	nt	-3%	nt	nt
O=C(Cn1c(=O)sc2ccccc21)NCc1ccccn1	22%	18µM*	-4%	?	11µM*	23%
CC(C)CC(NC(=O)C1CCC(C)CC1)C(=O)Nc1ccc2c(c1)OCCO2 (stereo not given)	22%	?	0%	17µM*	7%	27%
CCCc1[nH]n(-c2nc3ccccc3s2)c(=O)c1C=NCCN1CCOCC1	18%	?	nt	17µM*	41%	16%
Oc1ccc2ccccc2c1C=Nc1ccc(N2CCOCC2)cc1	1%	-5%	-4%	6µM*	26%	11%
COc1ccc(C(=O)Nc2cccc(/C(C)=N/NC(=O)c3ccc([N+](=O)[O-])cc3)c2)cc1OC	7%	12%	-1%	5.4µM*	-5%	2%
CCC(=O)Oc1ccc(C(=O)Nc2ccc3c(c2)OCO3)cc1	2.2µM*	?	-7%	5.4µM*	16µM*	4.5µM*
C=CCN=c1scc(C)n1/N=C/c1ccc(O)c(O)c1	-3%	?	?	27µM*	16µM*	1%
CC(/C=C/c1ccccc1)=N\Nc1nc(-c2ccccc2)cs1	-4%	-8%	nt	4%	-23%	-4%
O=C(O)c1ccccc1-c1ccccc1C(=O)Nc1nc2ccccc2s1	-5%	4%	2%	0%	nt	-2%
CC(C)[C@H](NC(=O)C1CCCC1)c1nc2ccccc2[nH]1	0%	1%	-12%	0%	13%	9%
Nc1cc(N)cc(C(=O)OCC(=O)Nc2cc(S(=O)(=O)N3CCCCC3)ccc2Cl)c1	-3%	-6%	2%	17µM*	-4%	-2%
Cc1nc2c(-c3ccccc3)c(C)[nH]n2c(=O)c1Cc1ccc(Br)cc1	nt	nt	nt	-6%	-43%	nt
Cc1ccc(NC(=O)C(=O)c2cn(CC(=O)N3CCCCC3)c3ccccc23)cc1	1%	-1%	-6%	9.5µM*	4%	-2%
COc1cccc(C(=O)N/N=C/C(Br)=C/c2ccccc2)c1	1%	18%	-7%	11µM*	23%	13%
O=C(c1ccc(COc2ccc(Cl)cc2)cc1)N1CCCCC1	?	?	-1%	12µM*	12%	?
O=C(/C=C/c1ccc(F)cc1)N1CCN(c2ncccn2)CC1	12%	-11%	1%	?	6%	9%
CC(=O)c1ccc(S(=O)(=O)Nc2cccc(-c3cn4c(n3)SCC4)c2)cc1	3%	-6%	2%	-15%	-40%	5%
C/C(Cc1ccccc1)=N\NC(=O)c1ccc(F)cc1	4%	4%	4%	-9%	-36%[1.84 µM]	0%
CCOc1ccccc1CNC(=O)c1cc2c(=O)n(Cc3cccnc3)ccc2nc1C	nt	nt	nt	2%	nt	nt
Cc1cc(C(=O)CSc2nnc(N)s2)c(C)n1Cc1cccs1	0.56µM*	0.92µM*	-12%	0.85µM*	-75%	0.28µM*
